This passage reports binding signal results from article PMC8384837, “Expanding the binding specificity for RNA recognition by a PUF domain”.

What all share (experiment): yeast three-hybrid, YBZ-1, SC-Leu-His + 0.5 mM 3-AT, 4 days
Settings in all cases: tags: N-Gal4 AD-HA kept; label: inside an RPR1-promoter hybrid RNA with tandem MS2 sites; ssRNA

In one assay the target is PUM1 PUF domain R8-KYV (Homo sapiens, UniProt Q14671 828-1176, N1122K;Q1126V). In a few lines:
(§1)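 The interaction score is the log change in how often each variant appears, from input to selection. Frequencies came from PCR-amplified, Illumina-sequenced repeat regions of Pumilio-1 PUF domain libraries grown in strain YBZ-1 (LexA–MS2 coat fusion, HIS3 reporter) alongside matching RNA elements. Input plates were SC-Leu and selection plates were SC-Leu-His + 0.5 mM 3-AT, each for four days, and the log2 calculation used a pseudocount of 1 where a variant was absent.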

Another assay addresses PUM1 PUF domain R2-SWW (Homo sapiens, UniProt Q14671 828-1176, N899S;Y900W;Q903W). In a few lines: as §1
The target in another assay is PUM1 PUF domain R8-EWR (Homo sapiens, UniProt Q14671 828-1176, N1122E;Y1123W;Q1126R). Put shortly:
as §1

The target in another assay is PUM1 PUF domain R5-LYE (Homo sapiens, UniProt Q14671 828-1176, C1007L;R1008Y;Q1011E). Put shortly:
as §1

In another assay the target is T1, PUM1 PUF domain R6-GWM (Homo sapiens, UniProt Q14671 828-1176, N1043G;Y1044W;Q1047M).
T1 sequence: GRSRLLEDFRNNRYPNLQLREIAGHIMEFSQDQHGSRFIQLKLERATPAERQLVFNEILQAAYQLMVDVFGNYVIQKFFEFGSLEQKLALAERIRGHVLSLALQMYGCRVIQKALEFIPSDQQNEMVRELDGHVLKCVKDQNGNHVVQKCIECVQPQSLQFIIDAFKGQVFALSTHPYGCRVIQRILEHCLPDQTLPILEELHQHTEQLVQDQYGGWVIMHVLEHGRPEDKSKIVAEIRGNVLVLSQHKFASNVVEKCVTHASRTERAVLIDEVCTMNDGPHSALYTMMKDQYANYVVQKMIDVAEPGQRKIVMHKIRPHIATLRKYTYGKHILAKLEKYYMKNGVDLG
Put shortly: as §1

The target in another assay is PUM1 PUF domain R3-MRA (Homo sapiens, UniProt Q14671 828-1176, C935M;Q939A). Put shortly:
as §1

The target in a further assay is PUM1 PUF domain R5-SGK (Homo sapiens, UniProt Q14671 828-1176, C1007S;R1008G;Q1011K). Put shortly: as §1
In a further assay the target is PUM1 PUF domain R5-KSR (Homo sapiens, UniProt Q14671 828-1176, C1007K;R1008S;Q1011R). In a few lines:
as §1

The next assay has as its target PUM1 PUF domain R4-MNR (Homo sapiens, UniProt Q14671 828-1176, N971M;H972N;Q975R). In a few lines: as §1
The target in a further assay is PUM1 PUF domain R4-PYE (Homo sapiens, UniProt Q14671 828-1176, N971P;H972Y;Q975E). Put shortly:
as §1

Consider “GGCUAGAACUAGUGGAUCCCCCGGCGCCCGGCGGCUCGAGCCCGGGUAAGGGUAAAUAGUCUGCAUGCCGCCGGGCGCCAUGCCUGCAGGUCGACUCUAGAAAACAUG”, for which the binding signal with PUM1 PUF domain R8-KYV was 3.44 log2 enrichment (interaction score). With “GGCUAGAACUAGUGGAUCCCCCGGCGCCCGGCGGCUCGAGCCCGGGUAAGUGUAAAAAGUCUGCAUGCCGCCGGGCGCCAUGCCUGCAGGUCGACUCUAGAAAACAUG”, in the assay with PUM1 PUF domain R2-SWW, the binding signal was 3.5 log2 enrichment (interaction score).

Take “GGCUAGAACUAGUGGAUCCCCCGGCGCCCGGCGGCUCGAGCCCGGGUAAGCGUAAAUAGUCUGCAUGCCGCCGGGCGCCAUGCCUGCAGGUCGACUCUAGAAAACAUG”: the binding signal with PUM1 PUF domain R8-KYV was 2.16 log2 enrichment (interaction score); with PUM1 PUF domain R8-EWR, 2.45 log2 enrichment (interaction score).

On to “GGCUAGAACUAGUGGAUCCCCCGGCGCCCGGCGGCUCGAGCCCGGGUAAGUGUAAAUAGUCUGCAUGCCGCCGGGCGCCAUGCCUGCAGGUCGACUCUAGAAAACAUG”, for which the binding signal with PUM1 PUF domain R8-KYV is 2.77 log2 enrichment (interaction score); in the assay with PUM1 PUF domain R5-LYE, 3.07 log2 enrichment (interaction score); with PUM1 PUF domain R8-EWR it was 1.16 log2 enrichment (interaction score); in the assay with PUM1 PUF domain R6-GWM it was 2.52 log2 enrichment (interaction score). “GGCUAGAACUAGUGGAUCCCCCGGCGCCCGGCGGCUCGAGCCCGGGUAAGUGUAAUUAGUCUGCAUGCCGCCGGGCGCCAUGCCUGCAGGUCGACUCUAGAAAACAUG”: the binding signal with PUM1 PUF domain R3-MRA is 2.68 log2 enrichment (interaction score). For the sequence “GGCUAGAACUAGUGGAUCCCCCGGCGCCCGGCGGCUCGAGCCCGGGUAAGUGUUAAUAGUCUGCAUGCCGCCGGGCGCCAUGCCUGCAGGUCGACUCUAGAAAACAUG”, the binding signal with PUM1 PUF domain R5-SGK was 2.15 log2 enrichment (interaction score); with PUM1 PUF domain R5-KSR, 2.77 log2 enrichment (interaction score). “GGCUAGAACUAGUGGAUCCCCCGGCGCCCGGCGGCUCGAGCCCGGGUAAGUGUCAAUAGUCUGCAUGCCGCCGGGCGCCAUGCCUGCAGGUCGACUCUAGAAAACAUG”: the binding signal with PUM1 PUF domain R5-SGK was 0.9 log2 enrichment (interaction score); in the assay with PUM1 PUF domain R5-KSR, 4.35 log2 enrichment (interaction score). Consider “GGCUAGAACUAGUGGAUCCCCCGGCGCCCGGCGGCUCGAGCCCGGGUAAGUGUAUAUAGUCUGCAUGCCGCCGGGCGCCAUGCCUGCAGGUCGACUCUAGAAAACAUG”, for which the binding signal in the assay with PUM1 PUF domain R4-MNR was 4.01 log2 enrichment (interaction score); in the assay with PUM1 PUF domain R4-PYE, 4.08 log2 enrichment (interaction score). As for “GGCUAGAACUAGUGGAUCCCCCGGCGCCCGGCGGCUCGAGCCCGGGUAAGUGUACAUAGUCUGCAUGCCGCCGGGCGCCAUGCCUGCAGGUCGACUCUAGAAAACAUG”, the binding signal in the assay with PUM1 PUF domain R4-MNR is 3.28 log2 enrichment (interaction score); with PUM1 PUF domain R4-PYE, 0.65 log2 enrichment (interaction score).

Regarding “GGCUAGAACUAGUGGAUCCCCCGGCGCCCGGCGGCUCGAGCCCGGGUAAGUGUAAGUAGUCUGCAUGCCGCCGGGCGCCAUGCCUGCAGGUCGACUCUAGAAAACAUG”, in the assay with PUM1 PUF domain R3-MRA, the binding signal is 5.2 log2 enrichment (interaction score).
